This is an account of results in the supplement of paper PMC13380429.

The subject of test [1] is Vero E6 infected with SARS-CoV-2. The test can be described thus: morphology score (similarity to uninfected cells); higher = more like uninfected cells. Particulars: 24 h.
For test [2] the test system is unchanged. The test is described as follows: SARS-CoV-2 infection rate relative to infected DMSO; higher = more infection, active = 60 or less. Particulars: 24 h.

Molecules are shown by their SMILES.

In the case of `O=C(Nc1ccccc1Br)N[C@@H]1CCN(c2ccc(C(F)(F)F)cn2)C1` (10 µM), the morphology score in test [1] was determined as 0.0714. In test [2], the SARS-CoV-2 infection rate was 94.5% (inactive).
`CCC1(c2ccccc2)C(=O)NCNC1=O` [primidone] (10 µM) had a morphology score in test [1] of 0.097. Also, in test [2], the SARS-CoV-2 infection rate is 102% (inactive).
Turning to `C[C@H](N)[C@H](O)c1cccc(O)c1` [metaraminol] (10 µM), in test [1], the morphology score is -0.0578. In test [2], the SARS-CoV-2 infection rate was 104% (inactive).
`COC1CCN(C(=O)c2cc(Cc3n[nH]c(=O)c4ccccc34)ccc2F)CC1` (10 µM) had a morphology score in test [1] of 0.118. Also, in test [2], the SARS-CoV-2 infection rate is 103% (inactive).
With `Cc1onc(-c2ccccc2)c1-c1ccc(S(N)(=O)=O)cc1` [valdecoxib] (10 µM), in test [1], the morphology score was -0.0646. For the same compound, the SARS-CoV-2 infection rate in test [2] is 98.5% (inactive).
`COc1ccc(-c2cc3nccn3c(Nc3ncccc3C(N)=O)n2)cc1OC` (0.833333 µM) yielded a morphology score in test [1] of 0.46. For the same compound, the SARS-CoV-2 infection rate in test [2] was 27% (active).
In the case of `COc1cc2ncnc(Sc3nnc(C)s3)c2cc1OC` (10 µM), the morphology score in test [1] is 0.403. Besides, in test [2], the SARS-CoV-2 infection rate was 102% (inactive).
`C=C(c1ccc(C(=O)O)cc1)c1cc2c(cc1C)C(C)(C)CCC2(C)C` [bexarotene] (10 µM) gave a morphology score in test [1] of 0.18. Moreover, the SARS-CoV-2 infection rate in test [2] is 108% (inactive).
The corresponding values for `Nc1nc(/C(=C/CC(=O)O)C(=O)N[C@@H]2C(=O)N3C(C(=O)O)=CCS[C@H]23)cs1` [ceftibuten] (10 µM) are 0.161 and 103% (inactive).
`COc1cc2c(cc1OCCCN1CCCC1)N=C(N)C21CCC1` (10 µM) returned a morphology score in test [1] of 0.0229. Moreover, the SARS-CoV-2 infection rate in test [2] is 106% (inactive).
The corresponding values for `CC(=O)N[C@H]1[C@@H](O)[C@H](O)[C@@H](CO)O[C@@H]1O` [N-acetylmannosamine] (10 µM) are 0.18 and 100% (inactive).
`C[S+](C)CC[C@H](N)C(=O)O` [cabagin] (10 µM) came in with a morphology score in test [1] of 0.00749. In addition, the SARS-CoV-2 infection rate in test [2] was 109% (inactive).
The compound `CCCCCCCCCCCCCCCC=O` [1-hexadecanal] (10 µM) registered a morphology score in test [1] of 0.185. In addition, in test [2], the SARS-CoV-2 infection rate is 100% (inactive).
Compound `CCc1c2c(nc3ccc(O)cc13)-c1cc3c(c(=O)n1C2)COC(=O)[C@]3(O)CC` (0.833333 µM) had a morphology score in test [1] of -0.131. The SARS-CoV-2 infection rate in test [2] is 116% (inactive).
`COc1ccc(-n2nc(C(F)(F)F)cc2-c2ccc(Cl)cc2)cc1` (0.833333 µM) gave a morphology score in test [1] of -0.0472. In addition, the SARS-CoV-2 infection rate in test [2] is 101% (inactive).
The corresponding values for `Cc1nc(-c2cn3c(n2)-c2ccc(-c4cnn(C(C)(C)C(N)=O)c4)cc2OCC3)n(C(C)C)n1` [taselisib] (0.833333 µM) are -0.0504 and 98.5% (inactive).
With `S=C=Nc1ccc(N=C=S)cc1` [bitoscanate] (10 µM), in test [1], the morphology score is -0.0255. Further, the SARS-CoV-2 infection rate in test [2] was 106% (inactive).
The corresponding values for `Nc1ccc(/N=N/c2ccccc2)c(N)n1` [phenazopyridine] (10 µM) are 0.34 and 87.5% (inactive).
As to `CC(C)NC(=O)COc1cccc(-c2nc(Nc3ccc4[nH]ncc4c3)c3ccccc3n2)c1` (0.833333 µM), the morphology score in test [1] was -0.0169. In addition, the SARS-CoV-2 infection rate in test [2] is 106% (inactive).
In test [1], `N#CC(c1ccc(Cl)cc1)c1c(Cl)cc(-n2ncc(=O)[nH]c2=O)cc1Cl` (stereo unspecified) [diclazuril] (10 µM) gave a morphology score of 0.16. In addition, the SARS-CoV-2 infection rate in test [2] was 93% (inactive).
`Cn1cc(-c2ccncc2)c(-c2ccc(OCc3ccc4ccccc4n3)cc2)n1` (10 µM) returned a morphology score in test [1] of 0.927. The SARS-CoV-2 infection rate in test [2] is 8% (active).
The corresponding values for `C[n+]1cc2c3c(ccc2c2ccc4cc5c(cc4c21)OCO5)OCO3` [sanguinarium-chloride] (10 µM) are -0.0249 and 94.5% (inactive).
In the case of `CCN(CC)CC(=O)Nc1c(C)cccc1C` [lidocaine] (10 µM), in test [1], the morphology score is 0.0603. In test [2], the SARS-CoV-2 infection rate is 100% (inactive).
The corresponding values for `COc1cc2c(NC3CCN(C)CC3)nc(N3CCCN(C)CC3)nc2cc1OCCCN(C)C` (10 µM) are 0.124 and 116% (inactive).
The corresponding values for `OCCN1CCN(CC/C=C2/c3ccccc3Sc3ccc(C(F)(F)F)cc32)CC1` [flupentixol] (10 µM) are 0.506 and 79% (inactive).
The compound `C[C@H](NC(=O)Cc1cc(F)cc(F)c1)C(=O)N[C@@H]1C(=O)N(C)c2ccccc2-c2ccccc21` (10 µM) showed a morphology score in test [1] of 0.18. For the same compound, the SARS-CoV-2 infection rate in test [2] was 119% (inactive).
In test [1], `CCCc1ncc(C[n+]2ccccc2C)c(N)n1` [amprolium] (10 µM) showed a morphology score of -0.0897. In addition, in test [2], the SARS-CoV-2 infection rate is 104% (inactive).
Take `C[C@H](NC(=O)c1sccc1OCc1ccc(Cl)cc1)c1ccccc1` (10 µM): the morphology score in test [1] turned out to be 0.0842. Besides, in test [2], the SARS-CoV-2 infection rate was 94.5% (inactive).
Turning to `N#CC1(c2ccc(NC(=O)c3cccnc3NCc3ccncc3)cc2)CCCC1` [apatinib] (10 µM), the morphology score in test [1] was 0.31. The SARS-CoV-2 infection rate in test [2] is 107% (inactive).
Consider `O=C(O)Cc1sc(-c2ccccc2)nc1-c1ccc(Cl)cc1` [fentiazac] (10 µM), for which the morphology score in test [1] came out at 0.0803. The SARS-CoV-2 infection rate in test [2] was 100% (inactive).
Take `Cc1cncc(CN2CCC(=C3c4ccc(Cl)cc4CCc4cccnc43)CC2)c1` [rupatadine] (10 µM): the morphology score in test [1] was -0.0273. Besides, in test [2], the SARS-CoV-2 infection rate was 108% (inactive).
In turn, `CO[C@@]12[C@H](COC(N)=O)C3=C(C(=O)C(C)=C(N)C3=O)N1C[C@@H]1N[C@@H]12` [mitomycin-C] (10 µM) displayed a morphology score in test [1] of 0.101. Besides, in test [2], the SARS-CoV-2 infection rate was 104% (inactive).
In turn, `CCC(=O)NC[C@@H]1C[C@H]1c1cccc2c1CCO2` [tasimelteon] (10 µM) registered a morphology score in test [1] of 0.169. Also, the SARS-CoV-2 infection rate in test [2] is 98.5% (inactive).
